For 3 compounds, inhibition results are on record in PubChem BioAssay AID651598 (Sanford-Burnham Center for Chemical Genomics, 2012).

By inhibition is commonly meant the drop in the measured response relative to a control, in per cent. Read a high inhibition as a response far below the control.

Structures are written as SMILES. “And” between values parts separate entries of the source, which are not always exact repeats. Equal values may be shown once.

In the assay the target is C-X-C chemokine receptor type 6 (Homo sapiens) (UniProt O00574). As to the kind of experiment: apelin receptor (APJ) antagonists, SAR follow-up, counter-screen for CXCR6 antagonist project, cell-based, beta-arrestin, DiscoveRx, panel, CHO-K1 (AID 651598). Conditions: CHO-K1 PathHunter beta-arrestin luminescence, antagonist mode; run 5, at 80 µM (top of the series). A general note: The purpose of a counterscreen is to sort out artefacts and off-target activity.
Sequence of C-X-C chemokine receptor type 6 (Homo sapiens) (O00574 whole entry, looked up): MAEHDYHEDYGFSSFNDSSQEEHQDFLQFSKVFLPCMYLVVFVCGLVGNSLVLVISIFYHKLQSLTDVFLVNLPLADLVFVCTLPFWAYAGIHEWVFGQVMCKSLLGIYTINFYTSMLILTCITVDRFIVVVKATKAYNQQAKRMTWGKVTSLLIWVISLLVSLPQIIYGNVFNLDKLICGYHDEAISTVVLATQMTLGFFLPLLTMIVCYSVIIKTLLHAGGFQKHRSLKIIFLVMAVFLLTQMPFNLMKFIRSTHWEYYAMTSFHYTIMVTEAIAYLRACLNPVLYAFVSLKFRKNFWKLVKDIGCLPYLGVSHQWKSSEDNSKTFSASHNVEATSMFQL
Consider `COc1cc(C(=O)NC2CC3CCC(C2)N3CC(=O)Nc2ccccc2)cc(OC)c1OC` (stereo not drawn), for which the inhibition was 45.3% and 9.45%. In the case of `COc1cc(C(=O)NC2CC3CCCC(C2)N3CC(=O)Nc2ccccc2)cc(OC)c1OC` (stereo not drawn), the inhibition was 85.4% and 45.2% and 22.2%. To `COc1cc(C(=O)NC2CCN(CC(=O)Nc3ccccc3)CC2)cc(OC)c1OC` belongs 12%.
